Reference: PubChem BioAssay AID1508602 (The Scripps Research Institute Molecular Screening Center, 2020)
In all, about 650,000 compounds went through this assay and about 6,800 (1%) were called active. The sample as a whole holds a higher share of actives than the screen did. Unmarked numbers belong to inactive results. No stated cut-off is given here; in the data, active means activation above about 4.9%; inactive means the rest.

Target: G-protein coupled receptor 151 (Homo sapiens) (UniProt Q8TDV0)
Experiment: activates the human receptor GPR151, primary screen, cell-based, PathHunter beta-arrestin, luminescence (AID 1508602);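 further: 0% = median of compound wells and 100% = cells with positive control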
Conditions: PathHunter beta-arrestin GPR151 cells, at 11.2 µM, stronger effect = higher value

Sequence of G-protein coupled receptor 151 (Homo sapiens) (Q8TDV0 whole entry, looked up): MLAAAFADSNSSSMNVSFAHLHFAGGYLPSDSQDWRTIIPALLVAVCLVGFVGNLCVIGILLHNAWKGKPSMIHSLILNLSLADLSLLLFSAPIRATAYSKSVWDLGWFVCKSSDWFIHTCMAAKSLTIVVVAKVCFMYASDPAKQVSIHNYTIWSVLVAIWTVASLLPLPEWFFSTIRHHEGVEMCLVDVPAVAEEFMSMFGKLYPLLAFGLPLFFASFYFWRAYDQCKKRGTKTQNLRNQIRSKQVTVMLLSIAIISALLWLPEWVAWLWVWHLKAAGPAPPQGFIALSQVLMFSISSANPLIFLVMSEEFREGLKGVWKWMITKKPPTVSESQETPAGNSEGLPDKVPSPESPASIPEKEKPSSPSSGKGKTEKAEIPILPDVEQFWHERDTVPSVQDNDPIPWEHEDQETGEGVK

| Compound | activation |
| --- | --- |
| O=C1NC2(CCN(CC3CCC=CO3)CC2)Oc2ccccc21 (configuration not stated) | -0.166% |
| Cc1cccc(C)c1-n1c(=S)sc2c(=O)n(-c3cccc(Cl)c3)c(SCc3cccc([N+](=O)[O-])c3)nc21 | -0.958% |
| CC(C)(C)c1ccc(S(=O)CC(O)CSc2nc(-c3cccs3)cc(-c3ccccc3)c2C#N)cc1 (configuration not stated) | 0.807% |
| CC1=C(C(=O)OCCOc2ccccc2)C(c2ccccc2F)NC(=O)N1 (configuration not stated) | -1.1% |
| Cc1cnc(C(=O)N2CCc3ccc(NC(=O)Cc4ccccc4F)cc3C2)cn1 | 1.39% |
| COC(=O)c1c(NC(=O)c2ccc(Cl)c(Cl)c2)sc2c1CCCC2 | 0.167% |
| COC(=O)NNC(=S)Nc1cc(S(=O)(=O)N(C)C)ccc1C | 6.15% (active) |
| O=C(COc1ccc(S(=O)(=O)NCCc2ccccc2)cc1)NC1CC1 | 5.83% (active) |
| Cc1cccn2c(=O)c3cc(C(=O)NC4CCCCC4)c(=N)n(C4CCCCC4)c3nc12 | 5.92% (active) |
| COc1ccc(NC(=O)c2cc(S(=O)(=O)N3CCCCC3)ccc2F)cc1 | -0.423% |
| COc1cccc(CC2(CCC(=O)NC3CCOC(C)(C)C3)CCC(=O)N2)c1 (configuration not stated) | 1.54% |
| O=C1NC(=O)C(=Cc2cc([N+](=O)[O-])cc(Br)c2O)C(=O)N1 | 0.835% |
| COc1cccc(C(=O)NC(=S)Nc2ccc(OC)cc2OC)c1 | 10.4% (active) |
| O=C(NNS(=O)(=O)c1ccc2ccccc2c1)Nc1ccc(F)cc1F | -1.26% |
| CC(C)C(=O)NC(C)c1nnc2n1CCN(Cc1cccc3ncccc13)CC2 (configuration not stated) | 0.68% |
| O=C(N/N=C/c1cccc(Cl)c1Cl)c1ccc(O)cc1 | 0.598% |
| CC12c3ccccc3C(c3ccccc31)C1C(=O)N(c3ccc(C(=O)O)cc3)C(=O)C12 (configuration not stated) | -0.384% |
| COc1ccc(CNC2CCCN(c3nc(C)c4ccc(C)cc4n3)CC2)cc1OC (configuration not stated) | -0.801% |
| O=C(CN1C(=O)CCC1=O)Nc1ccc(S(=O)(=O)N2CCOCC2)cc1 | 6.57% (active) |

| Compound | activation |
| --- | --- |
| Cc1ccc(C2=NN(C(=O)CCC(=O)O)C(c3ccc(C)cc3)C2)cc1 (configuration not stated) | -1.19% |
| CC1CCN(C(=O)C(NS(=O)(=O)c2ccc3c(c2)oc(=O)n3C)C(C)C)CC1 (configuration not stated) | 7.77% (active) |
| C/C(CC(=O)Nc1cccc(F)c1)=N\NC(=O)c1cccc(C)c1 | 0.312% |
| CCCOc1ccc(-c2ccc(-c3noc(-c4ccc(OCC)cc4)n3)cc2)cc1 | -1.32% |
| Cc1cc(=O)[nH]c(SCC(=O)Nc2ccccn2)n1 | 0.382% |
| COc1cc(/C=C/C(=O)O)ccc1OCc1ccccc1F | -0.0946% |
| COc1ccc(C(=O)Nc2c(C)n(C)n(-c3ccccc3)c2=O)c(OC)c1OC | 0.96% |
| CCOc1ccc(C2=C(C(=O)CC)Sc3nnc(CC)n3N2C(=O)CC)cc1 | -0.342% |
| CCn1c(SCC(=O)O)nc2sc3c(c2c1=O)CC(C)(C)OC3 | -0.501% |
| CC(=O)Nc1nc2c(s1)-c1cccc3cccc-2c13 | -0.686% |
| O=C(Nc1ccc2[nH]ncc2c1)N1CCCNCC1 | 5.34% (active) |
| CC(C)(C)NC(=O)Cc1coc2ccc3ccccc3c12 | 5.9% (active) |
| O=C(Cc1ccc([N+](=O)[O-])cc1)Nc1cccc(Cl)c1 | -0.456% |
| Cc1cccc(NC(=O)CCn2c(=O)oc3ccccc32)c1 | -0.466% |
| COc1ccc(NC(=O)CSc2nc3n[nH]c(C)c3c(=N)n2-c2ccccc2Cl)c(OC)c1 | 0.84% |
| O=C(Cc1cccc2ccccc12)Nc1ncn[nH]1 | 0.255% |
| CCCn1c(=N)c(C(=O)NC2CCCCC2)cc2c(=O)n3cccc(C)c3nc21 | -0.974% |
| Nc1c([N+](=O)[O-])cc(Br)c2nsnc12 | 0.283% |
| COc1cc(OC)cc(-c2nc3ccccc3c(=O)n2NC(=O)Cc2cccs2)c1 | 1.45% |

| Compound | activation |
| --- | --- |
| COCCNC(=O)CSc1nccn1Cc1ccco1 | 4.92% (active) |
| Cc1c(C(=O)Nc2nnc(C3CC3)s2)oc2ccc(Br)cc12 | -0.544% |
| Cc1nnc(SCc2ccc(CSc3nnc(C)n3N)cc2)n1N | -2.22% |
| CCN1C(=O)C(=Cc2ccc(N3CCCC3)cc2C)C(=O)N(CC)C1=S | 2.62% |
| O=C(NCc1ccc(Cl)cc1)C(=O)NC1CCCCCC1 | 1.92% |
| CCOC(=O)c1c(NC(=O)COC(=O)C(C)c2c(F)c(F)cc(F)c2F)sc2c1CCCC2 (configuration not stated) | 1.7% |
| Cc1ccc(NC(=O)C2(C)CC3c4ccccc4C2c2ccccc23)cc1C (configuration not stated) | -0.659% |
| Cc1cc(CN(C)Cc2nc(NCC3CCCO3)c3ccc(Cl)cc3n2)on1 (configuration not stated) | -0.552% |
| CCOc1ccc2cc(C#N)c(SCC(=O)Nc3ccccc3C(=O)OC)nc2c1 | -0.792% |
| O=C(Nc1ccc(NC(=O)c2cccnc2Cl)cc1)c1ccco1 | 0.162% |
| CCN(CC)C1CCN(C(=O)c2cc(COc3ccc4ncccc4c3)on2)C1 (configuration not stated) | 5.71% (active) |
| COc1cc(-c2coc3cc(O[C@@H]4O[C@H](CO)[C@@H](O)[C@H](O)[C@H]4O)c(OC)c(O)c3c2=O)cc(O)c1OC | 8.99% (active) |
| C(=N\c1nnc2nc[nH]n12)/c1ccco1 | -0.745% |
| CC12c3ccccc3C(c3ccccc31)C1C(=O)N(c3cccc(C(F)(F)F)c3)C(=O)C12 (configuration not stated) | 1.26% |
| COc1ccc(/C=N/NC(=O)CN(C)C(=O)c2ccccc2)cc1 | -1.44% |
| O=C(NCC1OCCCN1S(=O)(=O)c1ccccc1)C(=O)NC1CC1 (configuration not stated) | 0.198% |
| O=C1CSC(c2ccccc2Br)N1c1ccc(F)c(Cl)c1 (configuration not stated) | -1.29% |
| Cc1ccccc1Cn1cc(SCC(=O)N2CCCC2)c2ccccc21 | -1.67% |
| CCOc1ccccc1NC(=O)CCc1nc(-c2ccc(OC)c(OC)c2)no1 | -1.02% |
